Data taken from publication PMC5540273 (PLoS ONE, 2017).

Key:
Settings in all cases: concentration: 1 μM, replicates: in singlicate; n = 1
[1] = tested on: T1, RSK4(Kin.Dom.1-N-terminal)
T1 construct: gene RPS6KA6

[2] = tested on: T2, RSK4(Kin.Dom.2-C-terminal)
T2 construct: gene RPS6KA6

S6K1 = tested on: S6K1
SBK1 = tested on: SBK1
SGK2 = tested on: SGK2
SGK3 = tested on: SGK3
SGK = tested on: SGK
SIK2 = tested on: SIK2
SIK = tested on: SIK
SLK = tested on: SLK
SNARK = tested on: T3, SNARK
T3 construct: gene NUAK2

SNRK = tested on: SNRK
SRC = tested on: SRC
SRMS = tested on: SRMS
SRPK1 = tested on: SRPK1
SRPK2 = tested on: SRPK2
SRPK3 = tested on: SRPK3
STK16 = tested on: STK16
STK33 = tested on: STK33
STK35 = tested on: STK35
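Further: KINOMEscan kinase panel screen.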

Row | Structure (SMILES) | %Inh [1] [%] | %Inh [2] [%] | %Inh (S6K1) [%] | %Inh (SBK1) [%] | %Inh (SGK2) [%] | %Inh (SGK3) [%] | %Inh (SGK) [%] | %Inh (SIK2) [%] | %Inh (SIK) [%] | %Inh (SLK) [%] | %Inh (SNARK) [%] | %Inh (SNRK) [%] | %Inh (SRC) [%] | %Inh (SRMS) [%] | %Inh (SRPK1) [%] | %Inh (SRPK2) [%] | %Inh (SRPK3) [%] | %Inh (STK16) [%] | %Inh (STK33) [%] | %Inh (STK35) [%]
1 | O=C(Nc1cccc(-c2nn3ncccc3c2-c2ccnc(Nc3ccccc3)n2)c1)c1c(F)cccc1F [GSK198271] | 1 | 22 | 0 | 13 | 0 | 4 | 0 | 6 | 44 | 95 | 32 | 45 | 62 | 94.9 | 32 | 0 | 0 | 7 | 0 | 79
2 | COc1cc(Nc2nccc(N3CCC(NC(=O)c4cc5ccccc5s4)C3)n2)cc(OC)c1OC (stereo not drawn) [GSK1379760] | 0 | 11 | 17 | 17 | 0 | 10 | 11 | 15 | 14 | 76 | 20 | 0 | 21 | 8 | 61 | 0 | 22 | 10 | 0 | 9
3 | CN(C)Cc1ccc(-c2ccc3c(Nc4ccc(Oc5ccccn5)cc4)ccnc3c2)o1 [GW567148] | 17 | 0 | 5 | 8 | 0 | 0 | 0 | 79 | 99.2 | 31 | 12 | 0 | 36 | 94.5 | 0 | 0 | 0 | 0 | 55 | 66
4 | COc1cccc(-c2ccc3c(NC(=O)C4CC4)n[nH]c3n2)c1 [SB-710903] | 5 | 21 | 8 | 0 | 5 | 2 | 19 | 0 | 0 | 30 | 0 | 0 | 0 | 0 | 10 | 50 | 0 | 26 | 0 | 0
5 | O=C(Nc1n[nH]c2nc(-c3ccc(O)cc3)ccc12)C1CC1 [SB-710363] | 70 | 0 | 40 | 0 | 36 | 15 | 43 | 0 | 0 | 61 | 0 | 0 | 0 | 2 | 20 | 0 | 25 | 73 | 0 | 0
6 | COc1ccc(CNC(=O)NC2CCN(c3ccnc(Nc4ccc(F)cc4)n3)CC2)cc1 [GSK1379788] | 0 | 12 | 0 | 0 | 0 | 0 | 0 | 0 | 0 | 7 | 0 | 0 | 0 | 0 | 0 | 11 | 0 | 9 | 0 | 0
7 | NCCCC(NC(=O)c1cc(Br)c(-c2ccnc3[nH]ccc23)s1)c1ccccc1.O=C(O)C(F)(F)F.O=C(O)C(F)(F)F (stereo not drawn) [GSK1287544] | 8 | 0 | 58 | 44 | 65 | 52 | 54 | 0 | 19 | 14 | 88 | 6 | 0 | 0 | 70 | 12 | 57 | 60 | 91.5 | 0
8 | O=C(O)C(F)(F)F.O=C(O)C(F)(F)F.O=c1[nH]ccc2nc(N[C@@H]3CCCNC3)nc(Nc3ccc(S(=O)(=O)N4CCOCC4)cc3)c12 [GSK2177277] | 99.4 | 52 | 98.8 | 92.7 | 96.1 | 99.2 | 88 | 84 | 78 | 98.4 | 99.6 | 72 | 96.7 | 0 | 100 | 65 | 95.2 | 99.3 | 98.6 | 98
9 | Cl.NC(=O)c1cccc(Nc2nccc(Nc3ccc(Oc4c(Cl)cccc4Cl)c(Cl)c3)n2)c1 [GW659009] | 0 | 0 | 0 | 24 | 4 | 0 | 19 | 0 | 90.2 | 0 | 1 | 5 | 18 | 19 | 37 | 0 | 6 | 35 | 0 | 0
10 | Cl.Cl.NCC(NCc1ccc(-c2ccnc3[nH]ccc23)s1)c1ccccc1 (stereo not drawn) [GSK1321565] | 55 | 26 | 53 | 57 | 0 | 43 | 55 | 0 | 5 | 74 | 93.5 | 0 | 0 | 0 | 68 | 83 | 77 | 49 | 76 | 0
11 | FC(F)(F)c1ccc(/C=C/c2cncnc2Nc2ccc3[nH]c(Cc4ccccc4)nc3c2)cc1 [GW709199] | 0 | 0 | 0 | 0 | 0 | 0 | 0 | 4 | 20 | 5 | 45 | 0 | 1 | 0 | 21 | 56 | 2 | 0 | 0 | 0
12 | COc1cc(Nc2nccc(-c3c(-c4cccc(NC(=O)c5c(F)cccc5F)c4)nn4ccccc34)n2)cc(OC)c1OC [GSK323521] | 0 | 23 | 7 | 17 | 26 | 7 | 22 | 0 | 30 | 25 | 40 | 0 | 22 | 0 | 0 | 21 | 30 | 15 | 11 | 0
13 | COC(=O)Nc1nc2cc(Oc3ccc(NC(=O)Nc4cc(C(F)(F)F)ccc4F)cn3)ccc2[nH]1.Cl.Cl [GW681170] | 0 | 0 | 12 | 0 | 1 | 6 | 12 | 0 | 0 | 36 | 14 | 0 | 29 | 0 | 25 | 8 | 0 | 17 | 55 | 0
14 | COc1cc(Nc2ncc3c(C)nc(-c4cc5ccccc5[nH]4)n3n2)cc(OC)c1OC [GW869516] | 7 | 3 | 0 | 0 | 0 | 1 | 0 | 29 | 20 | 63 | 9 | 0 | 90.1 | 13 | 9 | 6 | 19 | 86 | 10 | 0
15 | Clc1ccc(-c2nn3ncccc3c2-c2ccnc(Nc3ccc4c(c3)OCCO4)n2)cc1 [GW829116] | 0 | 88 | 9 | 0 | 0 | 0 | 35 | 30 | 1 | 87 | 0 | 0 | 44 | 13 | 0 | 0 | 0 | 32 | 0 | 0
16 | COc1cc2c(cc1OCCN1CCNCC1)ncc1c3ccc(C#N)cc3[nH]c21 | 73 | 7 | 52 | 63 | 46 | 34 | 67 | 79 | 18 | 23 | 94.6 | 12 | 0 | 19 | 36 | 0 | 42 | 9 | 19 | 0
17 | O=C(Nc1cccc(Oc2ccc3nc(NC(=O)C4CC4)cn3n2)c1)c1ccccc1C(F)(F)F | 0 | 0 | 0 | 0 | 7 | 0 | 0 | 28 | 1 | 32 | 0 | 0 | 5 | 0 | 59 | 14 | 48 | 17 | 0 | 3
18 | COc1ccc(-c2coc3ccc(-c4nnc(SCc5ccc(OC)c(C(F)(F)F)c5)o4)cc23)cc1 | 25 | 16 | 0 | 0 | 6 | 28 | 0 | 21 | 10 | 9 | 35 | 21 | 4 | 0 | 8 | 0 | 0 | 17 | 7 | 0
